A selection: hits, their analogues and other compounds. The true share with any hit is near 1.8%.
TRPML1 blocker – inhibitors of human TRPML1 channel; Q9GZU1; AID 624415; TRPML1-inducible cells, Ca2+ dye fluorescence, FDSS; stronger effect = lower value; inhibition of EC80 agonist-evoked calcium signal; 390,000 tested, 0.02% active; activity change, negative = inhibition, % (no concentration beside the values); in the data active = activity change below about -50%; inconclusive = between about -30% and that limit;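 note: stimulus is agonist 54-4 at its EC80 concentration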
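TRPML1-DL cells, Tet-induced overnight (~16 h, 37 °C) at 1,500 cells/well, were loaded with Ca8 no-wash dye plus quencher for 45-90 min at room temperature. Compounds were pinned during FDSS kinetic reading; agonist 54-4 at EC80 (4 uM final) then added.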
TRPML1 ag – agonists of human TRPML1 channel | TRPML1-expressing cells, Ca2+ dye fluorescence, FDSS | activation, % (no concentration beside the values) | 410,000 tested, 0.12% active; in the data active = activation above about 50%; inconclusive = mostly about 30% to 49%
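Tet-induced TRPML1-DL cells, 1,500 per well, cultured overnight, were loaded with a no-wash Ca2+ dye for 45–90 min. Calcium fluorescence was recorded on the FDSS for 110 s after compound addition, before the EC80 agonist (4 uM 54-4) was added.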
HEK293 tox – cytotoxicity counter-screen for GLP-1 receptor inverse agonists; HEK293 cAMP-luciferase reporter cells, luminescence, 24 h; Potency, µM (top dose mostly 38.3 µM), most hits filed as inhibitors; 410,000 tested, 0.13% active;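 note: loss of luciferase light is scored as toxicity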
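A 23 nL compound transfer followed 12 hours of cell culture at 37 deg C; exposure then lasted 24 hr. Luciferase assay detection reagent was dispensed and plates read for luminescence after a 12 min room-temperature wait.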
GLP1R inv ag – acts as inverse agonist at human GLP-1 receptor. HEK293 GLP-1R CRE-luciferase, luminescence, 24 h; GLP-1R form is constitutively active. Potency, µM (top dose mostly 38.3 µM), hits mostly inhibitors. 410,000 tested, 1.6% active. AID 624417; note: nearly all actives have a fitted effect of over 55% in size
Target sequence (P43220 whole entry, looked up): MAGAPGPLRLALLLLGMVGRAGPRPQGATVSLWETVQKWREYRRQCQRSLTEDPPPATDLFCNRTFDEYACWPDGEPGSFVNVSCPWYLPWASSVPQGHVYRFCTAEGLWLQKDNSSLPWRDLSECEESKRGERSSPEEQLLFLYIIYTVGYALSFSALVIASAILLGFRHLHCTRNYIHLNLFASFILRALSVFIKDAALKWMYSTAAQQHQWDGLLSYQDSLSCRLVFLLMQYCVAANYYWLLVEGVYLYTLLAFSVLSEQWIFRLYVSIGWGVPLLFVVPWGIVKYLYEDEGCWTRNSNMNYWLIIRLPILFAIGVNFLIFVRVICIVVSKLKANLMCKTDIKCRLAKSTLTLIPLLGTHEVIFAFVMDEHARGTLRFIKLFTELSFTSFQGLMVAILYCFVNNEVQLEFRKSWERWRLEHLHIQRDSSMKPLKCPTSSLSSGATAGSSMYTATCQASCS
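Stable HEK293 clone (constitutively active GLP-1R + cAMP-response luciferase); 200 cells/uL plated, 12 h pre-culture, compound 24 hr, 37 deg C/5% CO2; detection reagent 12 min RT; luminescence.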
GLP1R ag – activates the human GLP-1 receptor. Potency, µM (top dose mostly 45.6 µM), actives largely listed as activators. 380,000 tested, 0.007% active. HEK293 GLP-1R CRE-luciferase, luminescence, 4-6 h; cells express a hypersensitive GLP-1R form. P43220
Each line names hits and unclear results; the compound was inactive in the other large screens. Unless noted, calls come from the whole dose curve; as a rule, active = well fitted curve in the direction sought with a large enough effect; inconclusive = small, poorly fitted or top-dose-only effect, or another doubt; inactive = no such curve, though single readings can be large; an effect the other way counts as inactive or inconclusive.

N=c1c2c(-c3ccccc3)c(-c3ccccc3)n(Cc3ccco3)c2ncn1CCO	HEK293 tox 7.9µM, GLP1R inv ag inconclusive
CN(C)c1ccc(C=C2C(=O)c3ccccc3C2=O)cc1	TRPML1 ag 50.9 (no result: TRPML1 blocker, HEK293 tox, GLP1R inv ag, GLP1R ag)
COc1ccc(Br)cc1/C=N/NC(=O)CNC(=O)C1COc2ccccc2O1 (configuration not stated)	GLP1R inv ag inconclusive
COC(=O)c1cc2oc3ccccc3c2n1CC(=O)Nc1ccc(C)c(F)c1	none (no result: GLP1R ag)
CCOc1ccc(N(CC)S(=O)(=O)N2CCCC(C(=O)Nc3ccc(NC(C)=O)cc3)C2)cc1 (configuration not stated)	none (no result: GLP1R ag)
CCCNC(=O)C(Cc1ccccc1C)NC(=O)c1ccc(C#N)cc1 (configuration not stated)	HEK293 tox 2.5µM
COc1ccc(-c2nc(NC(=O)c3[nH]c(C)c(C(C)=O)c3C)sc2C)cc1	GLP1R inv ag 13µM
Cc1ccc(S(=O)(=O)N2[C@@H](c3ccc(Cl)cc3)C(C(=O)O)=CC[C@H]2c2ccc(C(C)C)cc2)cc1	GLP1R inv ag 6.3µM
CCOc1ccccc1-n1c(=S)sc2c(=O)n(-c3ccc(C)cc3)c(=S)[nH]c21	TRPML1 blocker inconclusive, TRPML1 ag 66, GLP1R inv ag inconclusive
CCNC(=O)c1c(NC(=O)c2nc(SC)ncc2Cl)sc2c1CCCC2	none (no result: TRPML1 blocker, HEK293 tox, GLP1R inv ag, GLP1R ag)
COc1ccc(N/N=C(\C#N)C(=N)N2CCCCC2)cc1	HEK293 tox inconclusive, GLP1R inv ag inconclusive
COc1ccc(-c2cn3c(C)c(C(=O)N4CCN(c5ccccc5F)CC4)sc3n2)cc1	GLP1R inv ag inconclusive
COc1ccc2c(CNCc3ccc(Cl)cc3)c(C(=O)O)n(Cc3ccccc3C)c2c1	none (no result: GLP1R ag)
CCN(CC)CCCOc1cc2nc(N3CCCN(C)CC3)nc(NC3CCN(C)CC3)c2cc1OC	none (no result: TRPML1 blocker, HEK293 tox, GLP1R inv ag, GLP1R ag)
Cn1c(Oc2ccc(F)cc2F)c(C=O)c2ccccc21	GLP1R inv ag inconclusive
CN(C)C(=O)c1cccc(COc2ccc(N3C(N)=NC(N)=NC3(C)C)cc2Cl)c1	GLP1R inv ag 2.24µM
O=[N+]([O-])c1ccc(C2=NN(c3ccccc3)C(c3ccco3)C2)cc1 (configuration not stated)	TRPML1 ag 55
O=C(CSc1nnc(CNC(=O)c2ccccc2)n1-c1cccc(Cl)c1)Nc1ccccc1F	none (no result: GLP1R ag)
COc1cc(/C=C2/C=Cc3ccccc32)ccc1N(C)C	none (no result: TRPML1 blocker, HEK293 tox, GLP1R inv ag, GLP1R ag)
Cc1sc(-c2cc3c([nH]c2=O)CC(c2ccccc2)CC3=O)nc1-c1ccc(Cl)cc1 (configuration not stated)	HEK293 tox inconclusive, GLP1R inv ag 1.3µM (no result: GLP1R ag)
Cn1c(Sc2ccc(Cl)cc2)c(C=O)c2ccccc21	HEK293 tox inconclusive, GLP1R inv ag 3.2µM
O=C(Nc1ccc(F)cc1)c1cc(S(=O)(=O)Nc2ccc(F)cc2)cs1	GLP1R inv ag 10µM
CCOC(=O)c1sc2nc(CC(=O)OC)nc(N3CCN(c4ccc(OC)cc4)CC3)c2c1C	GLP1R inv ag 4µM
O=C(Cn1c(SCCOc2ccc(Cl)cc2)nc2ccccc21)N1CCCCC1	GLP1R inv ag inconclusive (no result: GLP1R ag)
CN1CCN(C(=O)c2ccc3nc(-c4ccccc4)c(-c4ccccc4)nc3c2)CC1	none
CCCOc1ccccc1C1C(C(=O)Nc2ccccc2)=C(C)Nc2nnnn21 (configuration not stated)	HEK293 tox inconclusive, GLP1R inv ag 8.91µM (no result: GLP1R ag)
CCOC(=O)c1cc(-c2ccccc2)n(CCCC(=O)Nc2ccc(C)c(Cl)c2)c1C	GLP1R inv ag inconclusive (no result: GLP1R ag)
COc1cccc(CNC(=O)CN2C(=O)N(c3cc(C)ccc3C)S(=O)(=O)c3ccccc32)c1OC	GLP1R inv ag inconclusive
c1ccc(C(c2nnnn2Cc2ccco2)N2CCN(c3nc4ccccc4s3)CC2)cc1 (configuration not stated)	GLP1R inv ag 7.94µM
CCOc1ccc(/C=C/c2nc(C#N)c(Nc3ccc(OC)cc3)o2)cc1	none (no result: GLP1R ag)
CC1(C)N=C(N)N=C(N)N1c1ccc(Cl)cc1	none (no result: TRPML1 blocker, TRPML1 ag, HEK293 tox, GLP1R inv ag)
N#CCc1ccc(NC(=O)/C=C/c2ccc([N+](=O)[O-])o2)cc1	HEK293 tox 4µM
CN(C(=O)CSc1nc2ccc(NC(=O)c3ccc(F)cc3)cc2s1)c1ccccc1	GLP1R inv ag inconclusive (no result: GLP1R ag)
CN(C(=O)CSc1nc2ccc(NC(=O)COc3ccc(F)cc3)cc2s1)c1ccccc1	HEK293 tox inconclusive, GLP1R inv ag 11µM (no result: GLP1R ag)
C[N+]1(C)CCC(OC(=O)CC(O)(c2ccccc2)C2CCCC2)C1 (configuration not stated)	none (no result: TRPML1 blocker, TRPML1 ag, HEK293 tox, GLP1R inv ag)
O=C(CC1SC(=Nc2ccccc2)N(CCc2ccccn2)C1=O)Nc1ccc(F)cc1 (configuration not stated)	GLP1R inv ag inconclusive
O=C(CSc1nnc(-c2ccc(Br)cc2)n1C1CCCCC1)N1CCCC1	none
CCCN(CCC)Cc1c(C(=O)N/N=C/C(C)=C\c2ccccc2)nnn1-c1nonc1N	GLP1R inv ag 2.8µM
Cc1ccc(S(=O)(=O)c2ccc([N+](=O)[O-])cn2)cc1	HEK293 tox inconclusive, GLP1R inv ag 7.9µM
CCOC(=O)c1cccc(NC(=O)c2cc3ccccn3n2)c1	GLP1R inv ag inconclusive (no result: GLP1R ag)
CCCOc1ccc2cc(-c3ccccn3)c(=O)oc2c1	GLP1R inv ag 2.8µM
CC(=O)c1cnn(-c2ccc(Cl)cc2)c1C	none
O=C(NC(=S)Nc1cccc(Cl)c1N1CCCCC1)c1ccc2c(c1)OCCO2	GLP1R inv ag inconclusive
O=C(NCCc1ccccc1)c1coc(=O)c(Br)c1	HEK293 tox 5.01µM, GLP1R inv ag inconclusive
O=C(c1ccco1)N1CCN(c2nc(C3CC3)nc3c2nnn3Cc2ccccc2Cl)CC1	GLP1R inv ag 10µM
O=C(Nc1ccc2c(c1)OCCO2)c1ccc(Br)s1	HEK293 tox inconclusive, GLP1R inv ag 10µM
CCN(CC)CCN(C(=O)c1ccc2c(c1)OCCO2)c1nc2c(Cl)cccc2s1	HEK293 tox inconclusive, GLP1R inv ag inconclusive
O=C(NCCn1cc(SCc2ccc(C(F)(F)F)cc2)c2ccccc21)c1cccs1	GLP1R inv ag 11µM
CCn1cc(S(=O)(=O)c2ccc(C)cc2)c(=O)c2cc(F)c(N3CCCCCC3)cc21	none (no result: GLP1R ag)
CN(C)Cc1cc(C(C)(C)c2ccccc2)ccc1O	GLP1R inv ag 10µM
CC(C)(C)CC(=O)Nc1nnc(C(F)(F)F)s1	GLP1R inv ag inconclusive
CCNC(=S)N/N=C(\C)c1cccc(C(F)(F)F)c1	HEK293 tox 4.5µM, GLP1R inv ag 4.5µM
CCNC(=S)N/N=C/c1cc(C)n(-c2ccc(Cl)cc2)c1C	none
